We go through 13 molecules from PubChem BioAssay (NCI).

Some test systems named below: NCI-H23 lung; NCI-H226 lung; NCI-H322M lung; HOP-62 NSCLC; NCI-H460 lung; NCI-H522 lung; A549/ATCC NSCLC; 786-0 renal; COLO 205 colon; DU-145 prostate.
Holding throughout (assay): NCI-60 one-dose screen, 48 h (100 = growth as untreated, 0 = no growth, -100 = all killed)
Common to all, as to settings: 10 µM unless noted

SMILES strings stand for the structures. The panel holds about 83,000 compounds, 20% with a hit somewhere; the sample as a whole holds those more often.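 Values shown are percent growth following 48 h exposure of cells in 96-well plates to a single concentration of compound; below 10 was considered active.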 Values without a mark were called inactive. Active and inactive are the calls of the source.

`CC[C@H](C)C(=O)O[C@H]1C[C@@H](C)C=C2C=C[C@H](C)[C@H](CC[C@@H]3C[C@@H](O)CC(=O)O3)[C@H]21`: the growth in the test with NCI-H23 lung was 67.8%; with NCI-H226 lung, 95.5%; with NCI-H322M lung it was 54.2%; in the test on HOP-62 NSCLC it was 104%; in the test on NCI-H460 lung, 102%; in the test on NCI-H522 lung it was 27.3%. Also, the growth is 102% in the test with A549/ATCC NSCLC, 90.5% with 786-0 renal, 99.7% in the test with COLO 205 colon and 106% with DU-145 prostate.

On to `CCOC(=O)c1cc(-c2cccnc2)nc2c(Cl)cc(Cl)cc12`, for which the growth was 89.6% in the test on NCI-H23 lung; 98.9% with NCI-H226 lung; 84.1% with NCI-H322M lung; 92.5% in the test on HOP-62 NSCLC; 106% in the test with NCI-H460 lung; 93.6% in the test on NCI-H522 lung. Besides, the growth was 74.9% in the test with A549/ATCC NSCLC, 72.5% in the test with 786-0 renal, 121% with COLO 205 colon and 103% in the test with DU-145 prostate.

For the molecule `COc1cc(/C=C/C(=O)c2c(-c3ccc(Cl)cc3)nc3sc(C)nn23)cc(OC)c1OC`, the growth is 84.3% in the test on NCI-H23 lung; 68.3% in the test with NCI-H226 lung; 87.5% in the test on NCI-H322M lung; 98.8% in the test on HOP-62 NSCLC; 97.2% in the test on NCI-H460 lung; -20.1% (active) in the test on NCI-H522 lung. Further, the growth was 83.8% in the test with A549/ATCC NSCLC, 81.4% in the test with 786-0 renal, 100% with COLO 205 colon and 90.2% with DU-145 prostate.

With `Cc1nn(-c2ccc(Cl)cc2)c2nc3c(nc12)C(=O)C(=O)c1ccccc1-3`, the growth in the test with NCI-H23 lung is 75.5%; in the test with NCI-H226 lung, 65.2%; in the test with NCI-H322M lung, 65.1%; in the test on HOP-62 NSCLC it was 72.1%; in the test with NCI-H460 lung, 5.27% (active); in the test on NCI-H522 lung, 79.7%. In addition, the growth in the test on A549/ATCC NSCLC is 18.2%; with 786-0 renal it was 89.5%; in the test with COLO 205 colon it was 54.3%; with DU-145 prostate, -22% (active).

On to `COc1cc(C2C=C(c3ccc(C)cc3)Nc3nc(SC)[nH]c(=O)c32)ccc1Oc1ccnc2cc(Cl)ccc12` (stereo not given), for which the growth with NCI-H23 lung was 80.7%; in the test on NCI-H226 lung it was 79.7%; with NCI-H322M lung, 84%; with HOP-62 NSCLC, 113%; with NCI-H460 lung, 70.2%; in the test with NCI-H522 lung it was 75%. The growth was 63.1% in the test with A549/ATCC NSCLC, 85.1% in the test on 786-0 renal, 101% in the test on COLO 205 colon and 64.5% with DU-145 prostate.

Regarding `COc1ccc(OC)c(NC(=O)c2cc3oc4ccccc4c3cc2O)c1`, the growth in the test on NCI-H23 lung is 87.4%; in the test on NCI-H226 lung, 90.7%; in the test with NCI-H322M lung, 101%; in the test on HOP-62 NSCLC, 72.4%; in the test on NCI-H460 lung, 100%; in the test on NCI-H522 lung, 90.6%. Moreover, the growth in the test on A549/ATCC NSCLC is 88.4%; in the test on 786-0 renal it was 93.1%; with COLO 205 colon, 88.8%; in the test with DU-145 prostate, 106%.

Regarding `COc1ccc2c(c1)C(=O)c1c-2c(=O)n(CCCCCCC(=O)NO)c2ccccc12`, the growth in the test with NCI-H23 lung is -41.9% (active); in the test with NCI-H226 lung, 1.93% (active); in the test on NCI-H322M lung, -3.32% (active); in the test with HOP-62 NSCLC, -3.67% (active); with NCI-H460 lung, 3.19% (active); in the test on NCI-H522 lung it was 4.79% (active). Besides, the growth was -10.4% (active) in the test on A549/ATCC NSCLC, -3.09% (active) with 786-0 renal, -39.3% (active) in the test with COLO 205 colon and 9.94% (active) in the test on DU-145 prostate.

Regarding `C=CC1=C(C(=O)O)N2C(=O)[C@@H](NC(=O)/C(=N\O)c3csc(N)n3)[C@H]2SC1` (stereo in doubt), the growth in the test with NCI-H23 lung is 96%; in the test on NCI-H226 lung, 101%; in the test on NCI-H322M lung, 109%; in the test on HOP-62 NSCLC, 105%; with NCI-H460 lung it was 105%; with NCI-H522 lung, 106%. Moreover, the growth with A549/ATCC NSCLC was 99.4%; in the test on 786-0 renal it was 105%; in the test with COLO 205 colon, 103%; in the test with DU-145 prostate it was 113%.

In the case of `COc1cccc(-c2nnc(N)o2)c1`, the growth in the test on NCI-H23 lung is 101%; in the test with NCI-H226 lung it was 103%; in the test with NCI-H322M lung it was 99.5%; with HOP-62 NSCLC, 102%; with NCI-H460 lung, 107%; with NCI-H522 lung it was 96.8%. For the same molecule, the growth in the test on A549/ATCC NSCLC was 102%; in the test on 786-0 renal it was 100%; in the test with COLO 205 colon it was 117%; in the test on DU-145 prostate, 107%.

For the molecule `COc1cccc2c1C(=O)c1c(O)c3c(c(O)c1C2=O)C[C@@](O)(/C(C)=N/NC(=O)c1cccc([N+](=O)[O-])c1)C[C@@H]3OC1CC(N)C(O)C(C)O1` (stereo not given in full), the growth with NCI-H23 lung was -33.6% (active); in the test on NCI-H226 lung, -67.4% (active); with NCI-H322M lung it was -3.02% (active); in the test with HOP-62 NSCLC it was -23.8% (active); in the test with NCI-H460 lung, -38.5% (active); in the test on NCI-H522 lung, -61% (active). Also, the growth in the test on A549/ATCC NSCLC is -53.4% (active); in the test on 786-0 renal, -24.6% (active); in the test on COLO 205 colon, -98.1% (active); in the test with DU-145 prostate, -49.7% (active).

As for `O=C(/C=C/c1ccccc1Cl)c1ccc(O)cc1`, the growth in the test on NCI-H23 lung was 93.7%; in the test with NCI-H226 lung it was 95.2%; with NCI-H322M lung it was 89.5%; in the test with HOP-62 NSCLC, 117%; in the test on NCI-H460 lung, 93.8%; with NCI-H522 lung it was 58.2%. Further, the growth in the test on A549/ATCC NSCLC was 41.8%; in the test with 786-0 renal it was 85%; with COLO 205 colon, 90%; in the test on DU-145 prostate, -7.3% (active).

Take `COc1ccc2nccc(/C=C/c3ccnc4ccc(OC)cc34)c2c1`: the growth was 104% with NCI-H23 lung; 131% in the test on NCI-H226 lung; 120% in the test with NCI-H322M lung; 114% in the test with HOP-62 NSCLC; 100% in the test on NCI-H460 lung; 112% in the test on NCI-H522 lung. The growth was 66.1% with A549/ATCC NSCLC, 105% in the test with 786-0 renal, 119% in the test with COLO 205 colon and 104% in the test on DU-145 prostate.

For `CCCCCCCCCCSc1ncnc2nc[nH]c12`, the growth was 36.8% in the test with NCI-H23 lung; 67.4% in the test with NCI-H226 lung; 88.5% in the test on NCI-H322M lung; 86.3% in the test with HOP-62 NSCLC; 65.8% in the test on NCI-H460 lung; 57.1% in the test on NCI-H522 lung. Besides, the growth in the test on A549/ATCC NSCLC is 58.5%; in the test with 786-0 renal it was 71.3%; in the test on COLO 205 colon it was 113%; in the test on DU-145 prostate, 75%.
